An excerpt weighted towards active compounds, which were near 7.5% of everything screened.
ELG1 genotoxic: qHTS screen for small molecules that induce genotoxicity in human embryonic kidney (HEK293T) cells expressing luciferase-tagged ELG1. Potency, µM (highest dose often 46 µM), for inactives: at the highest dose activity change, positive = activation, most hits filed as activators. HEK293T ELG1-luciferase reporter, luminescence, 16 h. 330,000 compounds, 1.3% hits; further: % of control where 0% means no effect; nearly all actives have a fitted effect of over 60% in size
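Genotoxic stress is detected as increased luminescence from luciferase-tagged ELG1 in HEK293T cells, measured with ONE-Glo after a 16 hr treatment at 37 °C.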
Rab9 prom act: qHTS Assay for Rab9 Promoter Activators. 320,000 compounds, 2.8% hits. Huh7 Rab9 promoter-luciferase reporter, luminescence, 24 h. AID 485297, 2010. Potency, µM (series often up to 9.22 µM), inactives show top-dose activation, negative = inhibition, actives largely listed as activators; further: % of control where 0% means no effect; nearly all actives have a fitted effect of over 60% in size
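Rab9 promoter-driven luciferase in stably transfected Huh7 cells; 1500 cells/well rested 2 h, exposed to compound in DMSO for 24 h at 37 °C, 5% CO2. Luminescence read 10 min after adding luciferase reagent at ambient temperature.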
NPC1 prom act: qHTS Assay for NPC1 Promoter Activators. Huh7 NPC1 promoter luciferase reporter, 24 h. Potency, µM (top dose mostly 9.22 µM), without a hit: at the top dose activation, actives largely listed as activators. 320,000 compounds, 2.4% hits; further: % of control where 0% means no effect; nearly all actives have a fitted effect of over 60% in size
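Huh7 reporter cells (NPC1 promoter driving luciferase) are dosed with compound for 24 h at 37 °C, 5% CO2; luciferase detection reagent is then added and luminescence measured after 10 min at ambient temperature.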
SMN2 splice enh: qHTS Assay for Enhancers of SMN2 Splice Variant Expression; HEK293 SMN2-luciferase splicing reporter, luminescence, 30-36 h; Potency, µM (titrated, usually from 46.1 µM), for the others: at the highest dose activity change, positive = activation, usual class: activators; 210,000 compounds, 2.8% hits; AID 1458, 2008; further: % of control where 0% means no effect; nearly all actives have a fitted effect of over 55% in size
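HEK293 cells carry an SMN2 minigene-luciferase reporter in which exon 7 inclusion puts luciferase in frame. Cells were seeded at 2000 cells/well, attached for 10-12 hours, then exposed to compounds for 30-36 hours at 37C before ONE-Glo luminescence.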
KinaseGlo FLuc: Counterscreen for Luciferase (Kinase-Glo TM) Inhibition | Potency, µM (titrated, usually from 38.3 µM), without a hit: at the top dose activity change, negative = inhibition, most hits filed as inhibitors | Luciferin 4-monooxygenase (Photuris pensylvanica), Q27757 | Kinase-Glo luciferase, ATP luminescence, 8 min | 200,000 compounds, 0.28% hits | AID 1379, 2008; further: on the % scale 0 is the no-effect control and ±100 the full control effect; nearly all actives have a fitted effect of over 60% in size
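Inhibition of Kinase-Glo luciferase light generation was assessed at 10 uM ATP in pH 7.2 imidazole buffer, with luminescence measured after eight minutes at ambient temperature.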
FLuc modulator: qHTS profiling assay for firefly luciferase inhibitor/activator using purifed enzyme and Km concentrations of substrates (counterscreen for miR-21 project) | purified FLuc, Km substrates, luminescence inhibition | 360,000 compounds, 6.9% hits | Potency, µM (highest dose often 57.5 µM), inactives show at the highest dose activity change, negative = inhibition, hits mostly inhibitors;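 further: plate controls were vehicle for no effect and reference inhibitor for full effect; nearly all actives have a fitted effect of over 55% in size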
Target sequence (P08659 whole entry, looked up): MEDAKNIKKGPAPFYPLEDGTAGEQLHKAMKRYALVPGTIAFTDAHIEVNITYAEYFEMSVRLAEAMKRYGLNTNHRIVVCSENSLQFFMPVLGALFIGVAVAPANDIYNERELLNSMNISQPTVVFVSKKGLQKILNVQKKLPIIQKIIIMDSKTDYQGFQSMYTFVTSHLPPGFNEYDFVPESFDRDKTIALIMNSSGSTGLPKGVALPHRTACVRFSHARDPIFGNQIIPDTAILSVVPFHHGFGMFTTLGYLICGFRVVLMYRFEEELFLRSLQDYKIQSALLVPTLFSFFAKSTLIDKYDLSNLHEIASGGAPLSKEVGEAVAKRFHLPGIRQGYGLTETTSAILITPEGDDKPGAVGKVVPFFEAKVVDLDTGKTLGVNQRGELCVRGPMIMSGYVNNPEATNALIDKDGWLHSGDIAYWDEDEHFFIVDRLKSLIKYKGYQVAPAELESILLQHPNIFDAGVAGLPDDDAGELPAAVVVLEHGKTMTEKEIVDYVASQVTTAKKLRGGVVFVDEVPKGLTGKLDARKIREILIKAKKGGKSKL
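Biochemical qHTS of compounds, final roughly 60 µM downward over six points, against 10 nM purified firefly luciferase using Km concentrations of substrates (10 uM D-luciferin, 10 uM ATP) in Tris acetate pH 7.5 buffer; luminescence output.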
* = called active by the depositor; ? = inconclusive; nt = no result shown; [ ] = another dose, or the depositor's remark. The call rests on the fitted dose curve; in most records, active means well fitted curve in the direction sought with a large enough effect; inconclusive means small, poorly fitted or top-dose-only effect, or another doubt; inactive means no such curve, though single readings can be large; an effect the other way counts as inactive or inconclusive. Potency means the concentration at half of the fitted maximal effect.

SMILES	ELG1 genotoxic	Rab9 prom act	NPC1 prom act	SMN2 splice enh	KinaseGlo FLuc	FLuc modulator
COc1ccc(Nc2nc(N)nc(CCl)n2)cc1	?	-48%	nt	nt	nt	6µM*
COc1cccc(C2=CC(c3ccccc3F)n3c(nc4ccccc43)N2)c1 (stereo not given)	nt	nt	nt	nt	nt	12µM*
COc1cc(Br)ccc1C1CC(=O)C(C)C(c2ccc(Br)cc2OC)N1 (stereo not given)	-3%	-1%	0%	nt	nt	-5%
COc1ccc(/C=C/C(=O)Nc2cccc(S(=O)(=O)N3CCOCC3)c2)cc1OC	-2%	-4%	-3%	nt	nt	?
CC(Cc1cccs1)NC(=O)Nc1ccccc1 (stereo not given)	6%	19%	20%	-12%	0%	?
O=C(NCCc1cscn1)C1CCC(=O)N(Cc2ccc(Cl)cc2)C1 (stereo not given)	?	?	?	nt	nt	3µM*
CC(C)Oc1cccc(C(=O)Nc2ccc(Br)cc2F)c1	?	1.3µM*	3.5µM*	5µM*	-1%	0.95µM*
COc1ccc(NC(=O)N2CCc3nc(-c4ccccc4)c4c(c3C2)CO[C@@H](C)C4)cc1	nt	nt	nt	8%[9.22 µM]	-5%[7.66 µM]	nt
Cc1ccccc1-c1nnc(SCC(=O)N2CCCC2)o1	?	?	?	nt	nt	17µM*
COc1ccccc1NC1=Nc2cccc3cccc1c23	-1%	-1%	2%	nt	nt	19µM*
CCc1ccc(-c2cc(C)no2)cc1S(=O)(=O)NCCc1ccc(OC)c(OC)c1	-2%	3%	0%	nt	nt	-2%
O=C(OCc1ccc(COC(=O)c2cccnc2Cl)cc1)c1cccnc1Cl	-3%	-7%	-5%	-4%	-2%	?
O=[N+]([O-])c1cc(-c2nc(-c3ccco3)no2)ccc1NCc1ccccc1	nt	nt	nt	nt	nt	15µM*
CN(CC(=O)Nc1ccc(SC(F)F)cc1)C1CCCCC1	-7%	2%	-3%	-5%	-1%	-3%
O=C(NS(=O)(=O)Nc1ccccc1)C1=C(N2CCCC2)COC1=O	1%	nt	nt	nt	nt	nt
O=C(Nc1cccc(NC(=O)c2cccc(F)c2)n1)c1cccc(F)c1	-1%	0%	-3%	nt	nt	19µM*
O=C(O)c1ccc(N/N=C/c2ccc(-c3ccccc3Cl)o2)cc1	1.8µM*	?	?	nt	nt	0.67µM*
O=C(CCN1C(=O)[C@@H]2Cc3ccccc3CN2C1=O)NCc1ccccc1Cl	0%	-1%	14%	nt	nt	0%
O=C(NC(=S)Nc1ccccc1)c1cccs1	?	?	2µM*	nt	nt	17µM*
CCC/C=C(\CCC)C(NS(=O)(=O)CC12CCC(CC1=O)C2(C)C)c1ccc(C(=O)OC)cc1 (stereo not given)	nt	nt	nt	-25%	-4%	nt
O=C(COc1ccc(F)cc1)Nc1nc2c(s1)CCCC2	?	?	?	nt	nt	27µM*
COCCNC(=S)NC(=O)c1ccc(C(C)(C)C)cc1	?	?	24%	?	-8%	13µM*
CCOc1ccc(Nc2cc3n(c(=O)n2)CCc2cc(OC)c(OC)cc2-3)cc1	?	-1%[1.84 µM]	-5%	nt	nt	13µM*
COc1ccc(S(=O)(=O)N2CCCCC2)cc1NC(=O)c1ccc(N2CCCC2=O)cc1	-3%	1%	-5%	nt	nt	0%
Cc1ccc(Nc2c3c(nc4nncn24)CCC3)cc1C	nt	nt	nt	3%	nt	-15%
CC1=C(C(=O)Nc2ccc(F)cc2F)C2(CCN(C(C)C)CC2)OC1=O	nt	nt	nt	nt	nt	2%
Cc1oc(CC(C)C)cc1C(=O)Nc1ccc(C(=O)O)cc1	-41%	21%	?	11%	3%	12µM*
CC(=O)Nc1ccc2nc(NC(=O)c3cccnc3)sc2c1	11%	?	?	nt	-15%	12µM*
